In PubChem BioAssay AID504895 (National Center for Advancing Translational Sciences (NCATS), 2011):
Records with an inconclusive call do not appear. Calls of active or inactive are those of the source. Calls come from the whole dose curve; as a rule, active = well fitted curve in the direction sought with a large enough effect; inconclusive = small, poorly fitted or top-dose-only effect, or another doubt; inactive = no such curve, though single readings can be large or run the other way.

The molecules below were run against Protein phosphatase EYA2 (Homo sapiens) (UniProt O00167) (assay: Inhibitors of Eya2ED: Hit Confirmation in Primary Screen). Details: Recombinant Eya2ED, OMFP fluorescence phosphatase assay; series mostly up to 76.9 µM; activity change, negative = inhibition: at the top concentration.
Chain of Protein phosphatase EYA2 (Homo sapiens) (O00167 whole entry, looked up): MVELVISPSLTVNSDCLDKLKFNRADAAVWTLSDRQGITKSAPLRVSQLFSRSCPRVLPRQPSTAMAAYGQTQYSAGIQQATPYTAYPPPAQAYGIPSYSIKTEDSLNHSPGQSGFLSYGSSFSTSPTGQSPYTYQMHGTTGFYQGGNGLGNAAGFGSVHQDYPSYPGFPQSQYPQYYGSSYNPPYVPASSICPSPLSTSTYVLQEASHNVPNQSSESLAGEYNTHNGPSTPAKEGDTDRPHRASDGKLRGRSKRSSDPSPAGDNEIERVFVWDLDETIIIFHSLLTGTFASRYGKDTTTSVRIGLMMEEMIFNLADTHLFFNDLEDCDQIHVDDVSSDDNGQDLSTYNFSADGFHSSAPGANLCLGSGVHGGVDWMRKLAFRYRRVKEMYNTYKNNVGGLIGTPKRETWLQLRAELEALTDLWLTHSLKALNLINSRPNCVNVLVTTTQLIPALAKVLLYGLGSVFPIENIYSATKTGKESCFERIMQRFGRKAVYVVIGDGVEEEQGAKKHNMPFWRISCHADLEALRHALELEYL
Excerpt: The Eya proteins (Eya1-4) were originally identified as essential co-activators of the Six1 transcription factor. […] Knockdown of Six1 decreases cancer cell proliferation and metastases in several different cancer models. […] A fluorescence-based HTS assay has been perfomed against the Molecular Libraries Small Molecule Repository (MLSMR) and has the AID 488837 in this database. After completion of the primary screen, hits were re-ordered and tested again in the primary screen in a 12 point titration. NIH Chemical Genomics Center [NCGC] NIH Molecular Libraries Probe Centers Network [MLPCN] MLPCN Grant: DA030559-01 Assay Submitter (PI): Rui Zhao, University of Colorado, Denver
The Eya2 enzyme was kindly provided by the laboratory of Dr. Rui Zhao. The 3-O-methyl-fluorescein phosphate (OMFP) substrate and all buffer reagents were purchased from Sigma Aldrich. qHTS Assay Setup: 1. Buffer- 50 mM HEPES pH 7.5, 50 mM NaCl, 5 uM MgCl2, 0.05% BSA, 1 mM DTT. 2. OMFP Stock- 10 mM solution prepared in 100% DMSO and stored in single use aliquots at -20C. Assay Procedure- 1. Dispense 1.5 ul per well of Eya2 at 0.2 uM in black medium binding 1536 well Greiner plate 2. Transfer 23 nl of compound and control compound (EGTA) to plate 3. Incubate at ambient for 10 minutes 4. Dispense 1.5 ul per well of OMFP at 50 uM 5. Incubate at ambient for 10 minutes 6. Read on ViewLux using Excitation = 485 nm, Emission = 525 nm
For `O=[N+]([O-])c1ccc(N2CCCC2)c2ccncc12`, the “activity change, negative = inhibition” value was -9.57% (inactive). In the case of `O=c1[nH]c(=O)n(C2CCCCC2)c(O)c1C1NCCc2ccccc21` (stereo not given), the “activity change, negative = inhibition” value is reported as -5.77% (inactive). `Cn1c(O)c(/C=N/NC(=O)c2ccncc2)c(=O)n(C)c1=S` was tested, and the “activity change, negative = inhibition” value was -13.9% (inactive). For `CCOC(=O)c1ccc(N=C(CC)c2c(O)n(C)c(=O)n(C)c2=O)cc1`, the “activity change, negative = inhibition” value was -16% (inactive). For `O=C(O)C1C2CCC(O2)C1C(=O)Nc1cccc(Br)c1` (stereo not given), the “activity change, negative = inhibition” value was 8.6% (inactive).
